Giardia FBPA inh – Giardia lamblia aldolase inhibition | A8B2U2 | purified Giardia FBPA | Potency, µM (doses to about 59.6 µM), for the others: at the highest dose activity, negative = inhibition, most hits filed as inhibitors | 0.71% of 290,000 active; note: potency is the fitted concentration of half-maximal effect; % is set by controls: 0 for no effect and ±100 for the full control effect; nearly all actives have a fitted effect of over 55% in size
Target sequence (A8B2U2 whole entry, looked up): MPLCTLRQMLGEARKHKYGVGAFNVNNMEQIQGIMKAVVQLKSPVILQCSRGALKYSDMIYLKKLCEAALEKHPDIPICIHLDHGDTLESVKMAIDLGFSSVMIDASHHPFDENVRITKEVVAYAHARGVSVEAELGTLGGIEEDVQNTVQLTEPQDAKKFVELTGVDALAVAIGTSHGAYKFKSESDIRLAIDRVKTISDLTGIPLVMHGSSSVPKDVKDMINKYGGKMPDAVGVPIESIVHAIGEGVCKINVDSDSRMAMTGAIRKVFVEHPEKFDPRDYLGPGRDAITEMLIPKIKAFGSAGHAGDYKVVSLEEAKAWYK
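Giardia FBPA (40 nM reagent) was preincubated 10 min at RT with compound (up to 57.5 uM final), then substrate plus GAPDH/TPI/NAD/arsenate coupling system with diaphorase/resazurin was added; resorufin fluorescence (525/598 nm) was read after 20 min.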
LmPK inh – blocks Leishmania mexicana pyruvate kinase activity. Q27686. purified LmPK, Kinase-Glo ATP luminescence, 1 h. Potency, µM (titrated, usually from 57.5 µM), for the others: top-dose activity change, negative = inhibition, actives largely listed as inhibitors. 0.37% of 290,000 active. AID 1721; note: potency is the fitted concentration of half-maximal effect; % is set by controls: 0 for no effect and ±100 for the full control effect
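0.1 nM LmPK, 0.5 mM PEP, 0.1 mM ADP; 50 mM imidazole pH 7.2, 7 mM MgCl2, 50 mM KCl; 1 h RT. Kinase-Glo luminescence readout, normalized to no-enzyme (full inhibition) and uninhibited wells.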
Tb PYK inh – inhibitors of Trypanosoma brucei pyruvate kinase | Q57TT1 | TbPYK enzyme, Kinase-Glo Plus ATP luminescence, 45 min | Potency, µM (doses to about 76.8 µM), inactives show top-dose activity, negative = inhibition, hits mostly inhibitors | 0.12% of 410,000 active; note: potency is the fitted concentration of half-maximal effect; % is set by controls: 0 for no effect and ±100 for the full control effect; nearly all actives have a fitted effect of over 50% in size
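Enzyme and substrate buffer are dispensed first and compound is pin-transferred. ADP at 130 uM final then starts the reaction, which runs 45 min at room temperature. Detection reagent is added for 10 min before luminescence is imaged.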
Shiga inhibitor – inhibitors of Shiga toxin in Vero cells; Vero cells, Shiga toxin protein synthesis inhibition reporter; inhibition, % at 38.7 µM; 9.2% of 290,000 active; in the data active = inhibition mostly above about 28%, no sharp cut-off; inactive = mostly below about 43%; note: 0% is about no effect
RE007 growth inh – less growth of the S. pombe RE007 Vpr strain; Potency, µM (series often up to 92.2 µM), for inactives: at the top dose activity change, negative = less growth, usual class: inhibitors; S. pombe RE007 Vpr strain, BacTiter-Glo ATP luminescence, 24 h; 0.21% of 360,000 active; active = well fitted falling curve with a large enough effect; inconclusive = small, poorly fitted or top-dose-only effect; inactive = no such curve, though single readings can be large or run the other way; note: potency is the fitted concentration of half-maximal effect; % is set by controls: 0 for no effect and ±100 for the full control effect; nearly all actives have a fitted effect of over 50% in size
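Fission yeast RE007 carrying one integrated HIV-1 vpr copy, seeded at OD 0.01 in PMG+AL medium with 23 nL pinned compound. Grown 24 h at 30 degrees; viability read by BacTiter-Glo luminescence after 5 min.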
Cycloheximide cs – counter-screen for Shiga toxin inhibitors: cycloheximide protein synthesis inhibition | cell reporter, cycloheximide protein synthesis inhibition counterscreen | max response, % | 12% of 300,000 active | AID 2314; in the data active = max response mostly above about 13%, no sharp cut-off; inactive = mostly below about 14%; note: read at 38.3 µM for the half of the compounds with a filed dose; 0% is about no effect
Active calls of the source: *; ? = inconclusive; nt = not tested or not shown; + = active, no number; [ ] = remark or other dose. The sample as a whole holds a higher share of hits than the screen did. Unless noted, calls come from the whole dose curve; as a rule, active = well fitted curve in the direction sought with a large enough effect; inconclusive = small, poorly fitted or top-dose-only effect, or another doubt; inactive = no such curve, though single readings can be large; an effect the other way counts as inactive or inconclusive.

SMILES | Giardia FBPA inh | LmPK inh | Tb PYK inh | Shiga inhibitor | RE007 growth inh | Cycloheximide cs
O=c1[nH]c2cc3ccccc3cc2nc1C(F)(F)F | 0.9% | -4.3% | 3.5% | -7.5 | -26.6% | 4.9
COc1cccc(-c2sc3ccc(OC)cc3c2-c2cnc(N3CCOCC3)nc2)c1 | nt | nt | -0.5% | nt | -16.6% | nt
Cc1cccc(NC(=O)CSc2nncn2C)c1 | nt | nt | 1.8% | nt | nt | nt
CCCOc1ccc(N2C(=O)CC(N3CCC(C(=O)OCC)CC3)C2=O)cc1 (centres undefined) | 6.7% | 6.9% | 3.5% | -1.4 | 5.62µM* | -2.7
O=C1CCC(C(=O)N2CCSCC2)CN1CCc1cccc(F)c1 (centres undefined) | 7.9% | 5.3% | 3.5% | 15.5 | -2.4% | 14.8*
Cc1ccc(N2CCN(S(=O)(=O)c3c(C)[nH]c(=O)[nH]c3=O)CC2C)cc1 (centres undefined) | nt | nt | 3.9% | nt | nt | nt
CCn1cc2nc(SCC(=O)Nc3ccc(C)cc3)n(Cc3ccc(C)cc3)c(=O)c2n1 | nt | nt | -0.9% | nt | nt | nt
COc1ccc(CC(=O)Oc2ccc(Cl)cc2Br)cc1S(=O)(=O)N1CCOCC1 | nt | nt | 0.8% | nt | 12.2% | nt
Cc1ccc2c(c1)C(c1ccc(F)cc1)N(C(=O)COc1ccc(Cl)cc1Cl)CC(=O)N2 (centres undefined) | nt | nt | 2.3% | nt | nt | nt
O=S1(=O)C=C(Sc2nc3ccccc3s2)c2ccccc21 | 1.0% | -7.3% | 2.2% | 75.5* | 10µM* | 76.9*
Cc1cccc(-n2ncc3c(N(C)C4CCCCC4)ncnc32)c1 | -7.6% | -11.4% | -0.4% | 127.4* | 2.9% | 90.1*
O=C(c1ccc(-c2nc3ccccc3s2)o1)N1CCN(c2ccccc2O)CC1 | nt | -7.9% | -18.0% | 44.9 | -8.6% | 37.0*
Cc1cc(OCC(=O)C(C)(C)C)c2c(-c3ccccc3)cc(=O)oc2c1 | 8.8% | -1.7% | -0.6% | -5.9 | -4.6% | -3.3
Cc1cc(OCC(=O)Nc2ccc3c(c2)OCCO3)ccc1Cl | 4.6% | -2.1% | -3.3% | 106.9* | -22.2% | 38.7*
COc1ccc(C2CC(=O)c3cc(-c4nc(-c5cccc([N+](=O)[O-])c5)cs4)c(=O)n(-c4cccc(C)c4)c3C2)cc1 (centres undefined) | nt | nt | -0.8% | nt | nt | nt
c1ccc2c(c1)nc(Nc1ccc3c(c1)OCO3)c1nnnn12 | -3.8% | -1.5% | -4.6% | 129.5* | -10.8% | 39.1*
Cc1csc(NC(=O)c2ccc3ccccc3n2)n1 | -8.4% | -9.7% | 4.3% | 98.1* | -26.9% | 42.1*
C/C(=C\c1ccccc1)C(=O)Nc1cc(C)on1 | 2.7% | -3.5% | 2.7% | 98.4* | 1.8% | 40.1*
O=C(NCc1ccc(F)cc1)c1ccc(NC(=O)N2CC3CCCN3c3ccccc32)cc1 (centres undefined) | nt | nt | -7.2% | nt | nt | nt
CCCCC#Cc1ccccc1CC(=O)Nc1ccccc1 | -6.1% | -0.4% | 1.1% | 2.2 | -3.6% | 3.2
O=C(NCCc1ccccc1)c1ccc2c(=O)[nH]c3c(C(=O)NCC4CCCO4)sc(=S)n3c2c1 (centres undefined) | nt | -16.4% | -11.0% | 13.9 | -11.9% | 1.6
O=C(O)C1C2C=CC(C2)C1C(=O)Nc1ccc2c(c1)OCCO2 (centres undefined) | 4.8% | 0.1% | -2.0% | 112.8* | 1.2% | 79.5*
COc1ccccc1NC(=O)c1ccccc1-c1nc(-c2ccccc2OC)no1 | 4.5% | -11.1% | -2.9% | 24.2 | -18.7% | 21.5*
Cc1nc(/N=C\N(C)C)sc1C(=O)Nc1ccccc1 | 20.9% | 1.1% | 4.9% | 50.7* | 12.6% | 31.2
COC(=O)c1ccc(NC(=O)CC2Nc3cc(C)c(C)cc3NC2=O)cc1 (centres undefined) | nt | nt | 5.1% | nt | nt | nt
SMILES | Giardia FBPA inh | LmPK inh | Tb PYK inh | Shiga inhibitor | RE007 growth inh | Cycloheximide cs
Cc1[nH]nc(N=CC2=C(O)CC(C)(C)CC2=O)c1-c1ccccc1 | -3.7% | 0.6% | 4.1% | -4.9 | 2.9% | 1.4
COC(=O)c1scc(-c2ccc(C)cc2)c1S(=O)(=O)N1CCN(c2ccccc2F)CC1 | nt | nt | 0.6% | nt | nt | nt
CSc1ccccc1-c1nc(-c2ccncc2)no1 | -2.5% | -8.9% | -10.7% | 81.9* | -5.2% | 56.6*
Cc1ccccc1C(=O)NC1CCN(CC(=O)Nc2ccc3c(c2)OCCO3)CC1 | -3.2% | -5.3% | 4.1% | 24.5 | 10.6% | 9.3
Cc1ccc(NC(=O)Nc2cnccn2)cc1 | -8.5% | 1.2% | 3.3% | 71.7* | -5.0% | 62.8*
O=C(CNC(=O)c1ccco1)NCC(=O)OCc1ccc(Cl)cc1Cl | 10.5% | 1.2% | 3.5% | 10.1 | 0.5% | -4.3
Cc1ccc(CNC(=O)c2sc3nc(C)cc(C)c3c2-n2cccc2)cc1 | nt | nt | -5.8% | nt | nt | nt
CN(Cc1ccccc1)C(=O)c1ccc2c(c1)OCO2 | -2.4% | -0.2% | 6.8% | 16.0 | 14.1% | 15.0*
Cc1ccc(CCNC(=O)c2cn(C)c3ccc(S(=O)(=O)N4CCC(C)CC4)cc3c2=O)cc1 | nt | nt | 1.4% | nt | nt | nt
O=C(c1ccc2oc(Cc3ccc(Cl)cc3)nc2c1)N1CCCCC1CCO (centres undefined) | nt | -3.9% | 0.8% | 13.1 | 8.9% | 16.8
CC(C)c1ccc(NC(=O)Nc2cnccn2)cc1 | nt | -1.2% | 0.1% | 73.3* | 8.8% | 60.8*
COc1ccc(NC(=O)CCc2nnc3n(Cc4ccccc4Cl)c(=O)c4ccccc4n23)cc1 | nt | nt | 5.5% | nt | nt | nt
Cc1ccc(NC(=S)NCCc2ccccc2)c(C)c1 | 2.8% | 1.4% | 1.4% | 40.4 | -17.5% | 16.8*
CC1CCCCN1Cc1c(O)ccc2c(=O)c(-c3nc4ccccc4s3)coc12 (centres undefined) | -0.8% | 6.6% | 6.3% | 60.5* | 3.1% | 28.1*
CN(C)CC#Cc1cccc(-c2nc(C(=O)O)cc3c2[C@@H](CCO)N(S(=O)C(C)(C)C)C3)c1 (some centres undefined) | nt | nt | -22.6% | nt | 3.1% | nt
Cc1c(Cl)cccc1N1C(=O)CC(NNC(=O)c2cccnc2)C1=O (centres undefined) | -13.2% | -1.9% | 1.3% | -7.5 | 4.3% | 0.8
N#Cc1cccc(NC(=O)c2cc(C3CCCCN3C(=O)c3cccs3)on2)c1 (centres undefined) | nt | nt | -2.4% | nt | 11.5% | nt
CC(C)c1ccc(NC(=S)N(C)CCc2ccccn2)cc1 | -12.9% | 5.2% | 6.0% | 88.1* | -11.3% | 29.6*
O=C(CN(c1cccc(C(F)(F)F)c1)S(=O)(=O)c1ccccc1)Nc1cccc(Cl)c1 | nt | nt | -2.2% | nt | nt | nt
Cc1ccc(CCNC(c2ccc(F)cc2)c2nnc(-c3ccccc3Cl)o2)cc1 (centres undefined) | nt | nt | -3.3% | nt | nt | nt
O=C(O)c1ccc(/C=N/n2cc(-c3ccccc3)[nH]c2=S)cc1 | ? | 14.1µM* | ? | -1.4 | -5.3% | 0.6
Cc1ccc(C(=O)NCc2ccc(Cl)c(Cl)c2)o1 | 0.2% | 3.2% | 1.0% | -2.4 | 25.1µM* | 0.9

Screening results from PubChem BioAssay.
